In PubChem BioAssay:
Several values for one entry are separate records, joined by “and”; a condition that tells them apart may be missing. Identical values can stand only once. Activity calls are given as the source filed them.

Experiments:
[1] = test system: Plasmodium falciparum Sir2 (PF13_0152, Sir2A); assay: pfSir2 binders on small-molecule microarrays, primary screen, biochemical, small-molecule microarray, 635 nm fluorescence (AID 1098); settings: small-molecule microarray binding, fluorescence 635 nm; higher = more signal;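 note: score merges spot fluorescence intensity with its signal-to-noise ratio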
[2] = small-molecule microarray binders of probe aDKK1, primary screen, biochemical, biotinylated probe, 635/667 nm fluorescence (AID 1099); settings: higher = more signal;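 note: score merges 667nm spot fluorescence with signal to noise across triplicate slides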
[3] = small-molecule microarray binders of probe aCHRDL2, primary screen, biochemical, biotinylated probe, 635/667 nm fluorescence (AID 1100); settings: higher = more signal
[4] = splicing luciferase reporter signal modulators, primary screen, spliceosome inhibition project, cell-based, HEK293, splice +/- reporter (AID 1101); settings: luminescence, 24 h, higher = more signal, called active from +8 up or from −8 down;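 note: HEK293 cells carrying a splicing-competent luciferase reporter gene; test concentration not given here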
[5] = biological target: Fibroblast growth factor 10 (Homo sapiens) (UniProt O15520); assay: FGF10 binders on small-molecule microarrays, primary screen, biochemical, small-molecule microarray, 635 nm fluorescence (AID 1102); settings: FGF10 binding, fluorescence 635 nm, higher = more signal
[6] = test system: glycogen synthase kinase-3 (GSK3A per assay name; protocol says GSK3B); assay: GSK3 binders on small-molecule microarrays, primary screen, biochemical, small-molecule microarray, 635 nm fluorescence, GSK3A (AID 1103); settings: small-molecule microarray binding, fluorescence 635 nm; higher = more signal; note: the record names both GSK3A and GSK3B
[7] = biological target: Epidermal growth factor receptor (Homo sapiens) (UniProt P00533); assay: EGFR binders on small-molecule microarrays, primary screen, biochemical, small-molecule microarray, 635 nm fluorescence (AID 1104); settings: EGFR binding, higher = more signal;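 note: score merges 667 nm emission intensity with spot signal to noise over triplicate slides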
[8] = biological target: Follistatin-related protein 3 (Homo sapiens) (UniProt O95633); assay: FSTL3 binders on small-molecule microarrays, primary screen, biochemical, small-molecule microarray, 635 nm fluorescence (AID 1105); settings: FSTL3 binding, higher = more signal;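 note: score merges emission near 667 nm and signal to noise per printed spot across three slides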
[9] = biological target: Dickkopf-related protein 1 (Homo sapiens) (UniProt O94907); assay: DKK1 binders on small-molecule microarrays, primary screen, biochemical, small-molecule microarray, 635 nm fluorescence scan (AID 1106); settings: DKK1 binding, higher = more signal;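 note: score merges emission near 667 nm with signal to noise over three replicate slides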
[10] = test system: Inhibin beta A chain (activin A); assay: INHBA (activin A) binders on microarrays, primary screen, biochemical, small-molecule microarray, 635 nm fluorescence scan (AID 1107); settings: small-molecule microarray binding, higher = more signal;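 note: mouse activin A protein probed at 4.33 µg/mL on printed slides; score merges bound-protein fluorescence near 667 nm with spot signal-to-noise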
[11] = test system: Human papillomavirus type 1a protein E7 (residues 44-93); assay: HPV1a E7 fragment binders on microarrays, primary screen, biochemical, small-molecule microarray, residues 44-93, 635 nm fluorescence (AID 1108); settings: small-molecule microarray binding, fluorescence 635 nm; higher = more signal;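 note: E7 fragment applied at 1 µg/mL in TBST for 1 h at 4 C; score combines spot fluorescence with its signal to noise ratio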
[12] = modulators of HCV replicon luciferase signal, primary screen, HCV replication inhibitor project, Huh7 cells, luciferase reporter (AID 1109); settings: 48 h, higher = more signal;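 note: huh7 hepatoma cells harbouring a luciferase neomycin HCV replicon reporter; luciferase luminescence as measure of HCV replicon replication; test concentration not given here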
[13] = biological target: Left-right determination factor 2 (Homo sapiens) (UniProt O00292); assay: LEFTY2 binders on small-molecule microarrays, primary screen, biochemical, small-molecule microarray, 635 nm fluorescence scan (AID 1110); settings: LEFTY2 binding, higher = more signal
[14] = biological target: Calmodulin-1 (Homo sapiens) (UniProt P0DP23); assay: CALM1 binders on microarrays, EGTA buffer, profiling panel, biochemical, small-molecule microarray, Cy5-labelled CALM1 (AID 1111); settings: Cy5-CALM1 binding fluorescence, higher = more signal;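 note: labelled calmodulin applied in Tris saline Tween buffer holding calcium plus EGTA and DTT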
[15] = biological target: Calmodulin-1 (Homo sapiens) (UniProt P0DP23); assay: calcium-bound CALM1 binders on microarrays, profiling panel, artefact control for SMM control-protein annotation, biochemical, small-molecule microarray, Cy5-labelled CALM1, plus calcium (AID 1112); settings: Cy5-CALM1 binding fluorescence, higher = more signal;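 note: score merges spot fluorescence with signal to noise from triplicate slides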
[16] = small-molecule microarray binders of probe aWnt5a, primary screen, biochemical, biotinylated probe, 635/667 nm fluorescence (AID 1113); settings: higher = more signal;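 note: score merges 667 nm fluorescence intensity with signal-to-noise per printed feature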
[17] = small-molecule microarray binders of probe aShh, primary screen, biochemical, biotinylated probe, 635/667 nm fluorescence (AID 1114); settings: higher = more signal;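 note: probe is biotin-labelled aShh protein from a stem cell growth factor screen; measures binding of labelled protein to compounds printed on the slide; score merges feature fluorescence at 667 nm with signal-to-noise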
[18] = small-molecule microarray binders of probe aNog, primary screen, biochemical, biotinylated probe, 635/667 nm fluorescence (AID 1115); settings: higher = more signal;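 note: probe is biotinylated aNog protein used at 0.15 µg/mL for 1 h at 4 C; z-score combines 667 nm fluorescence of each spot with its signal to noise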
[19] = biological target: Torsin-1A-interacting protein 1 (Homo sapiens) (UniProt Q5JTV8); assay: LAP1 binders from COS7 cell lysate, primary screen, small-molecule microarray, 635/667 nm fluorescence (AID 1116); settings: COS7-hLAP1 lysate binding, 635 nm fluorescence, higher = more signal
[20] = biological target: Alpha-bungarotoxin (Bungarus multicinctus) (UniProt P60615); assay: alpha-bungarotoxin binders on microarray, profiling panel, artefact control for SMM control protein annotation, biochemical, small-molecule microarray, Alexa647 label, 635/667 nm fluorescence (AID 1117); settings: alpha-BTX-A647 binding fluorescence, higher = more signal
Alpha-bungarotoxin (Bungarus multicinctus), sequence (P60615 whole entry, looked up): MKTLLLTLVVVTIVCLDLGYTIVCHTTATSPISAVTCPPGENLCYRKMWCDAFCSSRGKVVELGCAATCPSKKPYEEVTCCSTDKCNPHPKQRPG

Epidermal growth factor receptor (Homo sapiens), sequence (P00533 whole entry, looked up): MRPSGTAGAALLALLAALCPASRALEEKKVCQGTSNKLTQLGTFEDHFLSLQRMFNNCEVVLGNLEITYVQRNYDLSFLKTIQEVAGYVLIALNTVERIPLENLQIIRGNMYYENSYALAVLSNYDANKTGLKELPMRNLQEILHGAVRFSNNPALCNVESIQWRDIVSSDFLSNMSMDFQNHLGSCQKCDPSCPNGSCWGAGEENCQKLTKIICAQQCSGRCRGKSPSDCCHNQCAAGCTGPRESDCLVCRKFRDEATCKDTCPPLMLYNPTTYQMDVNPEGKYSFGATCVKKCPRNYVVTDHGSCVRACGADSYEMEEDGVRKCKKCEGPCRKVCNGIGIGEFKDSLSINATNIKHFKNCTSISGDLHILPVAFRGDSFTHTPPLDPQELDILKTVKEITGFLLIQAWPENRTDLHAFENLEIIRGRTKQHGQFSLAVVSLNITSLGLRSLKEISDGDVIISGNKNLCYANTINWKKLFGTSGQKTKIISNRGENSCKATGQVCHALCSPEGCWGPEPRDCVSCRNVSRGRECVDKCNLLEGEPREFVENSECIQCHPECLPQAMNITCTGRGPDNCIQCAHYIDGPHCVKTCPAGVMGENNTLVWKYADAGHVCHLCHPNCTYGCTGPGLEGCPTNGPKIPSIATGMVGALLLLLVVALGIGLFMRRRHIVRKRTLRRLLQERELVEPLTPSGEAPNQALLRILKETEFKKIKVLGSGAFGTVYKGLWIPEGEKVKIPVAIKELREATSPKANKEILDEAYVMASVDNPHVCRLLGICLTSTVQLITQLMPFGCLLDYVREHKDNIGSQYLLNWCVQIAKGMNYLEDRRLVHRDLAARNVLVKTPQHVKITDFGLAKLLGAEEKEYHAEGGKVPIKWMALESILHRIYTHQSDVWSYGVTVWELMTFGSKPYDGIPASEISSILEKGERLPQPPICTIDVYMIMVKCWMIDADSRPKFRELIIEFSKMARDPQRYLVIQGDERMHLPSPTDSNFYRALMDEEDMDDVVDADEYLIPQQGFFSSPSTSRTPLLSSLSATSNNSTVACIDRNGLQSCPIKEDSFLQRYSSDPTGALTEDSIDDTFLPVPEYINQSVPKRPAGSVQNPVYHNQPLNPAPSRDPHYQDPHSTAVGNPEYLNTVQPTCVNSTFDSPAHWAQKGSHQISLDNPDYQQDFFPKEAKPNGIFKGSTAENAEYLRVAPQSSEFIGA
Follistatin-related protein 3 (Homo sapiens), sequence (O95633 whole entry, looked up): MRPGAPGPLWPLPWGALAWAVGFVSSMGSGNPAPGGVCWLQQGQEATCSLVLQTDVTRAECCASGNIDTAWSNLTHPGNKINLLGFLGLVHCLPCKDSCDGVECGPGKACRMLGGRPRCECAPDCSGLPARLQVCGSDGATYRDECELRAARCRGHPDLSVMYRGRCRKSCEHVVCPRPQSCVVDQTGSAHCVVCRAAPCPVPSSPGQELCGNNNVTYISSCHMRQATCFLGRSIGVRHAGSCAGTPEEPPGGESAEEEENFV
Dickkopf-related protein 1 (Homo sapiens), sequence (O94907 whole entry, looked up): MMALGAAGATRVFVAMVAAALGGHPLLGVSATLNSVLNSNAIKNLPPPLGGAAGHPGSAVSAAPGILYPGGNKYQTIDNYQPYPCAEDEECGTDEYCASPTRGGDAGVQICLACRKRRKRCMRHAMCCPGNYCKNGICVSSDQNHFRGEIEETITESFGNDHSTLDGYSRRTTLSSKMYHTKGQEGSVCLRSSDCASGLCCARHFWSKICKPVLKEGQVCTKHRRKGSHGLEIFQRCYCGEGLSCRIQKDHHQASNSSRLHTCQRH
Left-right determination factor 2 (Homo sapiens), sequence (O00292 whole entry, looked up): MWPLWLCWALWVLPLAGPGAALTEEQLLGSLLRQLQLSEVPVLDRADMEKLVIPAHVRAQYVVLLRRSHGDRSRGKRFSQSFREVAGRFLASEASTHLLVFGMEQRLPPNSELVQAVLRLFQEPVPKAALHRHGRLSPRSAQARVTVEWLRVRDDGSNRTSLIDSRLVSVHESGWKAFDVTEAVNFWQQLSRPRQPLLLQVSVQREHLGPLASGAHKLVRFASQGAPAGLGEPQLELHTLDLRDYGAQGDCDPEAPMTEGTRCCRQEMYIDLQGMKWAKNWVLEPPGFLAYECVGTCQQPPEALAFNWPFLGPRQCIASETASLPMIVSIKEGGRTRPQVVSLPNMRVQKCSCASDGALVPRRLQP
Torsin-1A-interacting protein 1 (Homo sapiens), sequence (Q5JTV8 whole entry, looked up): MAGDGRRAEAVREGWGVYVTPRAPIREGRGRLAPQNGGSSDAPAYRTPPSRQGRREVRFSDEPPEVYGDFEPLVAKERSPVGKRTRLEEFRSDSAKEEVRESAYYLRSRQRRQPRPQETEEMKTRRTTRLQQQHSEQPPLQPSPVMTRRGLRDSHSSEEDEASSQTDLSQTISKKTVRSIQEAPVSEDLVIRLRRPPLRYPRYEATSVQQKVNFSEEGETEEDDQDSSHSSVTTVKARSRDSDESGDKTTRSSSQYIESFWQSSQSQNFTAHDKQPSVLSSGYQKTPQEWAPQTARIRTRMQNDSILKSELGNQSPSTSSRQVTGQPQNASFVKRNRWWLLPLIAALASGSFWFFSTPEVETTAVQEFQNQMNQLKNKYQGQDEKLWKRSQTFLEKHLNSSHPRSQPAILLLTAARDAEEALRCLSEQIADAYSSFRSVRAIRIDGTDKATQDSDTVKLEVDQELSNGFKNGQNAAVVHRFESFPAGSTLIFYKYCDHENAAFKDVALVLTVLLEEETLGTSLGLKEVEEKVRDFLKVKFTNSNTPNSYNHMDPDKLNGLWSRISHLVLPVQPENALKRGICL
Fibroblast growth factor 10 (Homo sapiens), sequence (O15520 whole entry, looked up): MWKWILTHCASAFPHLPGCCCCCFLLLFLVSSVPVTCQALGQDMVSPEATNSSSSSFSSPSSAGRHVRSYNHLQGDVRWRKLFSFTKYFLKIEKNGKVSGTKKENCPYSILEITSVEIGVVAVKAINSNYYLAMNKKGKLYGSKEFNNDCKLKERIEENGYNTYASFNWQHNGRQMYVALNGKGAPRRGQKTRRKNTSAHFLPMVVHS

SMILES	composite z-score [1]	composite z-score [2]	composite z-score [3]	z-score [4]	composite z-score [5]	composite z-score [6]	composite z-score [7]	composite z-score [8]	composite z-score [9]	composite z-score [10]	composite z-score [11]	z-score [12]	composite z-score [13]	composite z-score [14]	composite z-score [15]	composite z-score [16]	composite z-score [17]	composite z-score [18]	composite z-score [19]	composite z-score [20]
CC(C)OC(=O)C=C1C[C@@H](c2cccc(C(F)(F)F)c2)O[C@@H](c2cccc(C(F)(F)F)c2)O1	0.937 and 1.55	0.326 and -0.186	0.605 and -0.185	1.12 (inactive) and -1.24 (inactive)	-0.135 and -0.527	0.335 and 0.267	-1.14 and -1.45	-0.815 and -1.39	-0.49 and -0.776	-0.347 and -0.587	1.34 and 0.979	-1.55 and -2.35	-0.906 and -0.656	1.21 and 0.297	0.831 and 0.224	0.0433 and -0.218	0.04 and -0.162	0.509 and 0.655	1.03 and 0.0622	0.613 and 0.269
C[C@@H](c1ccccc1)N1C(=O)[C@H]2[C@H]3[C@H](O)[C@H](O)CC(=O)[C@@H]3CC[C@H]2C1=O	0.11	-0.152	-0.706	-1.26 (inactive)	0.685	0.59	0.43	0.599	0.943	-0.838	0.189	0.265	0.574	0.377	-0.241	-0.119	0.163	-0.387	0.49	-0.0104
C=CCN(Cc1ccccc1)C(=O)C(c1cccs1)N(C(=O)/C=C\C(=O)O)c1c(Cl)cccc1CO (stereo not given)	-1.01 and -1.02	-0.833 and 0.0042	0.898 and 0.996	0.395 (inactive) and -0.0385 (inactive)	-1.96 and -1.73	-1.09 and -1.76	-1.63 and -1.36	-1.27 and -2.07	-2.01 and -2.62	-3.32 and -2.86	-1.63 and -2.43	-0.68 and -0.803	-0.682 and -3.86	-0.374 and -0.222	0.58 and 0.911	-0.12 and -0.298	-0.212 and -0.366	-0.153 and 0.103	-1.51 and -0.936	-0.974 and -2.03
